The values below come from PubChem BioAssay (EPA / NIEHS).

Records with an inconclusive call do not appear. Activity calls are given as the source filed them. The calls were made as follows: active = hit-call score of the fitted dose curve at least 0.9, where 1 is the maximum; inconclusive = response in the unintended direction; inactive = score below 0.9.

This assay in a line: ACEA_ER_80hr: ACEA Biosciences xCELLigence Real-Time Cell Analysis on Estrogen Receptor Agonism for Proliferation (AID 2282667). Conditions: T47D proliferation, impedance (xCELLigence), 80 h. The procedure, abridged: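 Real-time electrical impedance tracked growth of the human breast line T47D, with the 80 h post-dosing value used. Dosing spanned eight 1:4 steps down from a 100 uM final top concentration, run in duplicate.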
Regarding `CC(C)OC(=S)S`, the call was inactive.

On to `CCC[CH2][Sn]([CH2]CCC)([CH2]CCC)[O]C(=O)c1ccccc1`, for which the compound was called inactive.

For the compound `ClC1=C(Cl)[C@]2(Cl)[C@@H]3[C@@H](Cl)[C@@H](Cl)C[C@@H]3[C@@]1(Cl)C2(Cl)Cl`, the call was inactive.

`Cc1ccc2ccccc2c1C`: the AC50 is 13500 nM (active).

Turning to `O=P(O)(O)c1ccccc1`, the result was inactive.

For the compound `COP(=S)(OC)Oc1ccc(S(=O)(=O)N(C)C)cc1`, the outcome was inactive.

Turning to `O=Cc1cccc(Oc2ccccc2)c1`, the outcome was inactive.

`CCc1ccccc1N`: the compound was classed as inactive.

Regarding `COP(=S)(OC)Oc1c(Cl)cc(C)cc1Cl`, the result was inactive.

Regarding `COS(=O)(=O)c1ccc(C)cc1`, the call was inactive.

Take `CCOP(=S)(OCC)Oc1ccc(S(C)=O)cc1` (stereo unspecified): the compound was called inactive.

With `BrCCBr`, the outcome was inactive.

As to `Clc1ccc(C2(Cn3cncn3)CC(Br)CO2)c(Cl)c1` (stereo unspecified), the result was inactive.

`CC(C)c1cccc(C(C)C)c1O`: the call was inactive.

On to `COP(=O)(OC)OC`, for which the compound was called inactive.

On to `COP(=S)(OC)Oc1cc(Cl)c(Cl)cc1Cl`, for which the compound was called inactive.

For `Clc1ccc(COC(Cn2ccnc2)c2ccc(Cl)cc2Cl)cc1` (stereo unspecified), the compound was classed as inactive.

Take `CN(CCCC(=O)c1cccnc1)N=O`: the call was inactive.

Regarding `C=CCc1ccc(OC)cc1`, the result was inactive.

Regarding `COP(=S)(OC)Oc1ccc(Sc2ccc(OP(=S)(OC)OC)cc2)cc1`, the AC50 was 23.3 nM (active).

As to `CCCCCCCCC(=O)NCc1ccc(O)c(OC)c1`, the compound was classed as inactive.

As for `O=CC=O`, the compound was classed as inactive.

For `CC(=O)C(Cl)C(=O)N(C)C` (stereo unspecified), the AC50 is 272 nM (active).

Take `CCCCC(CC)CO[N+](=O)[O-]` (stereo unspecified): the result was inactive.

Turning to `CC(=O)c1cc(C(C)(C)C)cc2c1CCC2(C)C`, the result was inactive.

Turning to `CCCCOCCOC(C)=O`, the call was inactive.
